Most compounds without a hit are left out; they make up all but 11% or so of the library.
HEK293 tox – cytotoxic compounds in HEK 293 cells; Potency, µM (series often up to 115 µM), without a hit: at the highest dose activity change, negative = cytotoxicity, actives largely listed as inhibitors; AID 1345083; hit rate 6.6% among 94,000; HEK 293 viability, ATP luminescence (CellTiter-Glo), 48-72 h; also: nearly all actives have a fitted effect of over 60% in size
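Read-out: CellTiter-Glo ATP luminescence. Cells: HEK 293, 250 cells/well. Exposure: 48 or 72 hr, 37 degree Celsius.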
3T3 cytotox – cytotoxic compounds in NIH 3T3 cells | NIH 3T3 viability, CellTiter-Glo ATP luminescence, 48-72 h | Potency, µM (highest dose often 96.7 µM), inactives show top-dose activity change, negative = cytotoxicity, hits mostly inhibitors | hit rate 4.3% among 94,000; also: nearly all actives have a fitted effect of over 55% in size
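Cytotoxicity is measured as loss of cellular ATP: NIH 3T3 cells (400/well) are exposed to compound for 48 or 72 hr at 37 °C, then CellTiter-Glo luminescence is imaged after 10 min at room temperature.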
Luciferase inh – Photinus pyralis luciferase inhibition; P08659; purified P. pyralis luciferase, luminescence, biochemical; Potency, µM (doses to about 115 µM), hits mostly inhibitors; hit rate 2.5% among 76,000; AID 1347043; also: nearly all actives have a fitted effect of over 65% in size
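FLuc 10nM, D-luciferin 10uM, ATP 10uM, Mg acetate 10mM, Tris acetate pH 7.5, Tween/BSA; cpd qHTS; enzyme added last; CCD luminescence.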
NPR1 antag – antagonists of human natriuretic peptide receptor Npr1. P16066. HEK293 hNpr1 GloSensor cGMP, ANP-stimulated luminescence. Potency, µM (titrated, usually from 46.3 µM), without a hit: top-dose activity change, negative = inhibition, most hits filed as inhibitors. hit rate 1.6% among 76,000; calls by dose curve; also: nearly all actives have a fitted effect of over 60% in size
Target sequence (P16066 whole entry, looked up): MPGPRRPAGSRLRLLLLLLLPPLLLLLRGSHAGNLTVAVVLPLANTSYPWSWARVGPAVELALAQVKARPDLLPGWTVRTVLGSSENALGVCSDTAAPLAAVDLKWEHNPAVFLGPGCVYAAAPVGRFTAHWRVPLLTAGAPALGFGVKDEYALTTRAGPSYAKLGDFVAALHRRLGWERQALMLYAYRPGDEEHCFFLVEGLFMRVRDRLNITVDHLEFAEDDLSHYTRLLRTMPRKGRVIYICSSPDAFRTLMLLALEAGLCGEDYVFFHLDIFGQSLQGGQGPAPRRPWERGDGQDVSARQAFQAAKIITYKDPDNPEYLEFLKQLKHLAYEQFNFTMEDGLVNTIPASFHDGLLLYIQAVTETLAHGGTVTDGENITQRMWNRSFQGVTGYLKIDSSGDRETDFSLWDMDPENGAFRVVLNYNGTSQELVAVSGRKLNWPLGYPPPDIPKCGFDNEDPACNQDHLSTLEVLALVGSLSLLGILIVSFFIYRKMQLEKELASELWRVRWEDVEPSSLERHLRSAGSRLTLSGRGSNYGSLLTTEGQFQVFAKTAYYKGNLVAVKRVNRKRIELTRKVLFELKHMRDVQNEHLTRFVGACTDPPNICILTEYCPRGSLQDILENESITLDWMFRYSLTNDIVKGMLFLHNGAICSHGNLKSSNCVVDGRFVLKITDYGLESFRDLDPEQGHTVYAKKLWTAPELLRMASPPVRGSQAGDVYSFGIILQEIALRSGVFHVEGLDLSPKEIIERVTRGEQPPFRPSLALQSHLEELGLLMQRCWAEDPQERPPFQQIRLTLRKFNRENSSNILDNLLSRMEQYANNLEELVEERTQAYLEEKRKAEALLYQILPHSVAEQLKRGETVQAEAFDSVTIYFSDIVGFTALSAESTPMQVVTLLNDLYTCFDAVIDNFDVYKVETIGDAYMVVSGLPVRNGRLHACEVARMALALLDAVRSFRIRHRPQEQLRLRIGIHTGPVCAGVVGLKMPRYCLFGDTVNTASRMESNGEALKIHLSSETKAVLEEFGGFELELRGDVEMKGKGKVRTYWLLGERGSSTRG
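HEK293 cells stably expressing human Npr1 and cGMP GloSensor pGS-40F, loaded 2 h with 2% GloSensor reagent, given compound 30 min at room temperature. Luminescence read before and 20 min after 0.1 nM hNppA.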
* marks the source's active call; other numbers are inactive results; i = inactive; ? = inconclusive; . = not tested or not shown; [ ] = another dose, or the depositor's remark. Unless noted, calls follow the shape of the dose curve; as a rule, active = well fitted curve in the direction sought with a large enough effect; inconclusive = small, poorly fitted or top-dose-only effect, or another doubt; inactive = no such curve, though single readings can be large; an effect the other way counts as inactive or inconclusive. % is scaled to controls: 0 for no effect and ±100 for the full control effect; potency is read from the fitted curve at half-maximal effect.

SMILES | HEK293 tox | 3T3 cytotox | Luciferase inh | NPR1 antag
Cc1ccc(C2Cn3nnc(C(=O)N4CCC(C(=O)NC5CCc6ccccc65)CC4)c3CO2)cc1 (centres undefined) | ? | ? | ? | -2%
O=C(c1nc(-c2ccccc2)c2ccccn12)N1CCN(c2ncccn2)CC1 | 79µM* | -21% | i | 2%
O=C([C@@H]1C[C@H](F)CN1S(=O)(=O)Cc1ccc(Cl)cc1)N1CCc2ccccc2C1 | ? | 16µM* | i | ?
CCN1C(=O)CCc2cc(NC(=O)c3cc(F)cc(F)c3)ccc21 | ? | ? | ? | -3%
CC(C)N1CCC(N2CCCC(N3CCN(c4cccc(C(F)(F)F)c4)CC3)C2)CC1 (centres undefined) | 20µM* | ? | i | 6%
Cn1ncc2c(C(=O)NCc3cccc(Cl)c3)cc(-c3ccsc3)nc21 | 32µM* | 16µM* | . | .
COc1ccc(-c2ccc(C(=O)NCc3cccnc3)cc2)nn1 | -18%[172 µM] | 8.9µM* | . | .
C=CCC(=O)N1CCCC1C(=O)Nc1ccc(-c2cccc(OC)c2)cc1 (centres undefined) | ? | -6% | 25µM* | -2%
CCN(CCn1cccn1)C(=O)c1ccc2nc(-c3ccc(F)cc3)cn2c1 | ? | 1% | i | 1%
O=C(c1ccoc1)N1CCCn2cc(-c3ccccc3)nc21 | ? | 3% | ? | -17%
CC1Oc2ccc(NC(=O)c3ccccc3F)cc2CN(CCOc2ccccc2)C1=O (centres undefined) | ? | ? | i | -19%
c1cc(-c2noc([C@@H]3Cc4nc[nH]c4CN3CC3CCCCC3)n2)ccn1 | ? | 79µM* | i | -6%[70.6 µM]
Cc1cccc(CN2CCC3(CC2)Cc2ccccc2CNC3=O)c1 | ? | -12% | . | .
O=C1COc2ccc(-c3ccsc3)nc2CN1Cc1ccc(C(F)(F)F)cc1 | ? | ? | i | -21%[70.6 µM]
CC1(c2ccccc2)N(Cc2ccccc2C#N)C(=O)OC12CCN(C(=O)CCc1cccnc1)CC2 (centres undefined) | 2% | ? | i | 0%
O=C1c2c(nc(CNCc3ccc4c(c3)OCO4)n2Cc2ccccc2)NCCN1Cc1ccccc1F | ? | ? | i | -2%
COc1cccc(-c2cn3c(n2)N(C(=O)c2cccs2)CCC3)c1 | ? | -11% | 35µM* | -3%
O=C(NCCCc1ccccc1)C1CCN(C(=O)N2CC3CC(C2)[C@H]2CCCC(=O)N2C3)CC1 (some centres undefined) | 4% | -8% | i | 5%
Cc1csc(NC(=O)C2CC(=O)N(c3n[nH]c4ccccc34)C2)n1 (centres undefined) | -19% | -11% | i | -1%
CCOC(=O)[C@@H]1CN(C(=O)NCc2ccccc2)[C@H]2c3ccccc3O[C@@H]12 | -24% | ? | . | .
COc1ccc(-c2ccc(C(=O)N3CCCC3)cc2)nn1 | 25µM* | 18µM* | . | .
O=C(c1cc(COc2c(F)cccc2F)on1)N1CCCCC1CCc1ccccc1 (centres undefined) | -16% | -25% | i | -5%
COc1ccc(-c2ccc3ncc(Nc4ccncc4)n3n2)cc1OC | 79µM* | 35µM* | i | 1%[70.6 µM]
Cn1c(=O)c2ccnn2c2ccc(C(=O)NC3CCCC3)cc21 | -27% | -20% | i | -4%
O=C(NC1CCN(c2ccc3nnc(-c4ccccc4)n3n2)CC1)C1CC1 | -24% | -22% | . | .
SMILES | HEK293 tox | 3T3 cytotox | Luciferase inh | NPR1 antag
Cc1ccc(-c2cccc(CN3CCCC3C(=O)N3CCC(C#N)CC3)c2)cc1Cl (centres undefined) | 40µM* | 32µM* | . | .
CN1c2cc(C(=O)NC3CCCCC3)ccc2C(=O)N2CCCC21 (centres undefined) | -11% | ? | i | 13%
Cc1cc(Cl)ccc1-n1nc(C)c([C@@H]2C=C[C@@H](NC(=O)c3ccc(N(C)C)cc3)C2)c1C | ? | ? | 18µM* | ?
CC(C)c1ccc(-c2nc(C3CC(=O)N(c4ccc(F)c(Cl)c4)C3)no2)cc1 (centres undefined) | ? | ? | i | ?
O=C(NCCc1ccc(F)cc1)C1CCN(Cc2ccccc2-c2ccccc2F)CC1 | 28µM* | 35µM* | . | .
Cc1ccc(C(=O)NC2CCCN(c3cc(-c4ccc(F)cc4)[nH]n3)C2)cn1 (centres undefined) | 20µM* | -26% | ? | -2%
O=C(c1ccccc1)N1CCCN(Cc2ccc3c(c2)OCO3)c2ccccc21 | 35µM* | ? | i | -4%
O=C(Nc1cccc(C(F)(F)F)c1)c1nc2c(o1)CCN(Cc1cnc[nH]1)CC2 | ? | ? | 40µM* | -9%[70.6 µM]
COc1ncccc1-c1nc(-c2c(C)noc2C)cc2c1cc(C)n2CCN(C)C | ? | 10µM* | i | 3%[70.6 µM]
O=C(Nc1cccc(F)c1)C1CCCN(Cc2cccc(-c3cccs3)c2)C1 (centres undefined) | 32µM* | ? | . | .
N#Cc1ccc2nc([C@H]3CCN(Cc4ccc(F)c(F)c4)C3)[nH]c2c1 | ? | 32µM* | i | -20%[70.6 µM]
c1cnc2nc(C3CCNC3)[nH]c2c1 (centres undefined) | -13%[230 µM] | -4%[174 µM] | i | 0%[70.6 µM]
O=C1CC(c2noc(Cc3ccc(Cl)cc3)n2)CN1C1CCCCC1 (centres undefined) | 71µM* | ? | i | -17%
Cn1nccc1-c1cc2c(cn1)CN(Cc1ccncc1)CCN2 | ? | -39%[138 µM] | i | -5%[70.6 µM]
Cc1ccccc1C(=O)NC1CCN(c2cc(-c3ccccc3)[nH]n2)C1 (centres undefined) | -4% | -5% | i | -1%
CCCN(C)c1nccnc1OC1CCN(C(=O)Cc2ccccc2OC)C1 (centres undefined) | ? | ? | 35µM* | -11%
COc1ccc(-c2cccc(C(=O)NCC(F)F)c2)nn1 | -7%[172 µM] | -21%[138 µM] | . | .
CN1Cc2ccc(NCc3ccccc3)nc2C(C)(C(=O)NCc2cccnc2)C1 (centres undefined) | ? | ? | i | -8%[70.6 µM]
COc1ccc(-n2c(=O)c3c(n2Cc2ccccc2)CN(C(=O)C(C)C)CC3)cc1 | -4%[172 µM] | 10µM* | i | -8%[70.6 µM]
COCCNC(=O)c1nc2sccn2c1-c1ccc(OC)cc1 | i | -3% | . | .
O=C(NCCc1ccccc1)C1c2ccccc2C(=O)N(Cc2ccccc2)C12CCCC2 (centres undefined) | 40µM* | 32µM* | i | -12%
CNC(=O)c1cccc(-c2ccccc2COc2ccc(CCOC)cc2)n1 | ? | -13% | 10µM* | -23%
O=C(c1nc2cccnc2n(CCc2ccccc2)c1=O)N1CCN(C(=O)C2CC2)CC1 | 1% | -9% | . | .

Assay outcomes from PubChem BioAssay.
